Laboratory results reported in PubChem BioAssay AID1508600 (Functional Genomics Laboratory (NCATS/FGL), 2020).
Screen size: about 53,000 sequences; about 3,700 (7%) were called active. This is one part of a sample in which actives are shown more often than they occur.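 The calls were made as follows: active = gene knockdowns whose robust z-score for IL-1 alpha signal is at least 2 or at most -2, so actives lie on both sides; inactive = the rest.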

Experiment: Components of the Cytosolic LPS Sensing Pathway: Gene Identification via Genome-wide siRNA Screen;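 also: robust z of the log signal after scaling to non-targeting control siRNA wells of the plate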
Settings: RAW264.7 macrophages, IL-1a HTRF, actives lie on both sides, screened at 100 nM (by protocol), cells primed 5 h with Pam3CSK4 first
How it was run: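 RAW264.7; siRNA 100 nM final, RNAiMAX, 48h 37 degrees C; Pam3CSK4 5 h; LipidA + TransIT-TKO 24 h; IL-1a HTRF; CellTiter-Glo viability; robust z vs negative-control median.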

z-score, active:
GCUGAUUGAGCAUCCGAUGTT against Ggt1 2.78
GGACAUUGUUGUCCAAACUTT against Sptb -2.24
GGAGAAAAUAAGCUGGUAGTT against Slc35f1 3.42
GGAAGCAGAAGCUAAAGUGTT against Ubap1 2.11
CCAUAUUGGCAAUCUCUAGTT against Khdc1a 2.15
GGCAGAAUGGGCUUAUGUCTT against Trabd -2.54
GCAGAAGUUAAGAUGCAUATT against Usf1 2.02
GGAGAUCCUUAAGCUGUUGTT against Aen -2.37
GCACAAUAAAGCUUGUUGCTT against Trmt2a -2.26
GGACCACAGAAGUUCUCAUTT against Pira2 -2.88
GAAAUGCAAGACUCUGCACTT against 1700020L24Rik -2.66
GCAGUUCUCCUAUUUCAUCTT against Cdc45 2.03
GCAGCUGCACUAAAGAACGTT against Dlg1 2.9
GGCCUUGUAUGAAUUAUUUTT against Sqle 2.18
GAACUCUCUCUUCAUCUGGTT against Cd300ld3 2.18
GGCUUUGAUCAGCAUGAGCTT against Pak4 -2.07
GGGUGUAGCAUUGUCACAGTT against Olfr1133 2.32
GGAGGAAAAUGAUGGAGAGTT against Lysmd1 2.28
GGUCACCAAGCAACACAAUTT against Fen1 2.56
GGAAUUUGUCAACCGGACCTT against St6galnac6 3.31
GGACCAGGAUAGGACCAAUTT against Avpr2 2.33
GUCAUCAUGAACCAAGAGATT against Olfr713 -2.18

z-score, inactive:
GGAAAAGGUGGCCUACACATT against Rhox11 -1.7
GGAUUUCUUUGUCAGUACUTT against Il22ra2 0.791
CCUAAUGGUUCAGGAUACGTT against Pcdhb5 -0.641
GGCCUUAGGAAAAAAAAAGTT against Bad 0.956
CCUUCUAGACACCAUACCCTT against Pidd1 0.259
GGAGGAGAAGAAGAAGGCCTT against Unc119b 0.28
GUGGUUGAACGGGAAUUUGTT against Gm11487 0.542
GGAAAAUCCCUCUUUGGCUTT against Sez6l2 -0.566
GAUGUACGAGAGCUUAGCATT against Uqcc2 -1.14
CCAGGGUGGUCUUUUGAAGTT against Eif1 -1.66
GGCAGUAGUGAACAGAGACTT against Krt222 -0.199
GGCAAAGCUGUCUUAGAGGTT against Mettl23 -1.35
GGCAAUGCUGUCCUACUAUTT against Map2k5 -1.19
GGUUAGUAUGUAGCUCCCATT against Olfr982 -0.401
GGGAUAGUUACCUAAGACATT against Adarb2 0.593
GGAUUAUUUUAAGUGGAGATT against Dna2 -0.103
GGACUAUUGUCUCAUUUGATT against Olfr1189 1.04
GGUUCUGGAAGAAGAAAAGTT against Irgq 1.31
GGAGGAGUCUUGAAUCCAGTT against Yod1 -0.122
GCUUAAUCCUUAGUCAGCATT against F2rl2 -0.591
GGGAAAUGCUUCUAAAAAUTT against Pcdhb11 0.377
GCUCACCUUUCUUGAGAAATT against 4930579C12Rik -0.179
CCAACGCGAACGAGAACUATT against C1qb -0.0813
GCACAGAAAUAUUAAAGUCTT against Foxp4 -1.7
GGAGAUCCGUUCAAGGGUUTT against Olfr557 0.73
GGGCAGCUCAUGUCCUAUATT against Scfd2 -0.421
GCCUGUGUGCUGUUGUGUUTT against Krtap5-1 1.33
GGCUAUGCACUACUCAUUGTT against Galk1 -0.607
GCCAGUGUCCCUAAUAAGGTT against Ager 0.2
GGUAUAUAGGGCUGUGGCUTT against Pigs -0.822
GGGCUACUCAGCCUAUAGUTT against Asic4 1.22
GGUCAUUCAAGAGAUACUATT against Dennd10 -0.65
GGGAGGGAAUAGUCAAAAATT against Timm17b 0.909
CCCUAGACUUGAGAGUUUUTT against Eif2s1 1.29
GGGCUAUUGCAUCUUUUAATT against Olfr711 -0.0884
GGAAGUUUACCAGUCUAUCTT against Pik3c2a 1.4
GGCACAGAUGUUUUGAGAATT against Surf4 -0.954
GGCGGCCUAUAUGAGGUUCTT against Cftr 0.548
GGUUACUAGAAAAGUGUUGTT against Olfr1489 1.41
GCAUACGAUGGGAAUUGUATT against Wdr5b -1.6
GGUGAGAAUGUGCUUCAAUTT against Egr2 -0.0732
GGUGUUUGGGUACCAGUCUTT against Cyp8b1 -1.03
GGCUUUGAACACCAGUGAATT against Rpp21 -0.453
GGGAUACAAUGUAACAUACTT against L1cam -0.0915
GCUCGUUCUUCGACAUCUUTT against Stard3 -0.946
GCUGUCUCUACGUUGGAGATT against Adamts2 0.145
GGUUUUAUUUGGGAUUAGCTT against Arfgap2 0.327
GCUGGCGGAGCAAACUCAATT against Foxd3 0.756
GGUUCCUAAACAUACUUGUTT against Swi5 0.478
GGAAAGUGAUGUCACAAAATT against G3bp1 1.31
GGAACUUUUCAUCCUGAAGTT against Fgl1 0.0919
GAAAAUGGUCACUACUGAGTT against S100a8 -0.0863
GGAUGACAAAAAUUUCAAGTT against St14 -0.283
GCAAGUCGAGGUAGAUUGCTT against Rap1a 0.515
GCCAGAGUGUCGAAUAUCATT against Dll4 -0.417
GCUGAAUGAUAUGGAACCUTT against Vapa -1.76
GCUAGGAGCUAGGAAUCCGTT against Pdzd3 -0.682
GGUAUUUUGACCGAAUCAATT against Add3 -0.294
GGCCAUUGUUACUGGAAAATT against Elmo2 -0.353
CCAAUAGUUGUGGACAUGATT against Crisp1 1.82
GGAGAGGAUGCAUGUAAAATT against Fbxl22 -1.19
CCAAUUAUUAUCCAAGGGCTT against Slc16a6 -0.0144
UAAAAAUGAGCCGGGCAAUTT against Ms4a5 1.42
GCUUCAACAUGCUUUGUUUTT against A430010J10Rik -0.555
GGAAAAGCUACCUGUGUCATT against Tril -1.88
GCACUUCAGUUUACAAAACTT against Mier3 -0.891
GGGAGGAUACCUUCUAUGUTT against Atf6b -0.43
CCGAGCAGGAUUGCAUAUATT against Cspg5 1.41
GCCACGACCAUUCAGACUCTT against Lrrc42 1.27
GCACUACCACUGUCAGCAATT against Ldb3 -0.734
CCAACAUCUAGAGAGUCUGTT against Olfr1031 -1.36
GCCGCUAUCGUCUUUAUCATT against Ptk7 0.00632
GGAGUUCAUUCUGGAUAUCTT against Matn2 1.24
GGAUGAGAAUGGCACCAGUTT against Prima1 -1.4
GCUUGUGUCACCUACGGAATT against Mterf2 0.944
CCGUAUUGUCACUUGUGGGTT against Arpc1a 0.479
GCCAGAUCCCUGGAAUGUATT against Ece2 -0.632
CCAAAAAGAUUUGGAUCUCTT against Nr2f6 0.142
GCCGGUAAAAUUAAGGUGATT against Cyp2j9 -0.13
GGAGCACAGGAAAAUAUAUTT against Mdm2 0.561
GGAAGAUGAUUAUGAAGAUTT against Apc -0.143
GGAAUUGAAGGGUACUUAATT against Fam111a -1.97
UGUGCCCUAUAGAACCUGUTT against Krtap13-1 0.394
GGCACAAAGCAAGAUUACCTT against Cebpz 0.422
GGGAAACUCGAGAUGUGCATT against Ankmy2 0.944
GCCUAUAAGGAAUAACAAGTT against Cerkl 1.27
